Assay results reported in the supplement of paper PMC10941209.

Each compound was assayed on HFF (assay: cell viability relative to DMSO control; higher = less cytotoxic). Conditions: 1 µM; 72 h.
Protocol: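 Single-dose cytotoxicity screen of the MMV Pandemic Response Box at 1 uM on human foreskin fibroblasts (HFF), 72 h at 37 C. Viability measured by MTT (OD 550 nm) and normalised to the DMSO control (% survival).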

Which cell viability does the source give for CCc1c(O)nc2ccc(F)cc2c1OCC1CCC1 here?
The cell viability was 56.8%.

Nc1nc(N)c2c(Sc3ccccc3)cccc2n1 was tested. Which cell viability did it give?
The cell viability was 68.7%.

Cc1nc(-c2ccc(C3N(C)c4ccc(F)cc4C(=O)N3c3ccccc3)s2)cs1 (configuration not stated) was tested. Which cell viability did it give?
The cell viability was 65.2%.

How did the cell viability turn out when COc1c(F)c(F)cc2c(=O)c(C(=O)O)cn(C3CC3)c12 was run?
Its cell viability is 69.4%.

COc1cc(NCc2ccc3nc(N)nc(N)c3c2C)cc(OC)c1OC was tested. Which cell viability did it give?
Its cell viability is 63.7%.

How did the cell viability turn out when O=C(CP(=O)(O)O)NCCc1cccc(Oc2ccccc2)c1 was run?
Its cell viability is 65.7%.

Clc1cc(Cl)c2c(c1)CCc1ccccc1C2n1ccnc1 (configuration not stated) was tested. Which cell viability did it give?
Its cell viability is 80.7%.

Which cell viability does the source give for CC(C)/N=c1\cc2n(-c3ccc(Cl)cc3)c3ccccc3nc-2cc1Nc1ccc(Cl)cc1 here?
Its cell viability is 72.6%.

With C[C@H](NC(=O)C(=O)Nc1ccccc1C(C)(C)C)C(=O)N[C@@H](CC(=O)O)C(=O)COc1c(F)c(F)cc(F)c1F as the compound, how does the cell viability read?
Its cell viability is 55.9%.

With CC(C)Oc1ccc(-n2cnc3cc(/C=C\c4ccc(C(C)(C)O)cc4)ccc32)cc1 as the compound, how does the cell viability read?
Its cell viability is 64.2%.

With CC(C)=CCC/C(C)=C/CNCCNC1C2CC3CC(C2)CC1C3 (configuration not stated) as the compound, how does the cell viability read?
The cell viability was 80.2%.

For Nc1nc(=O)c(Br)c(-c2ccccc2)[nH]1, which cell viability is on record?
The cell viability was 64.9%.

With NC[C@H]1OB(O)c2c(OCCCO)cccc21 as the compound, how does the cell viability read?
Its cell viability is 69.9%.

N=C(N)c1ccc(COc2ccc(Cl)cc2)cc1 was tested. Which cell viability did it give?
Its cell viability is 65.4%.

Which cell viability does the source give for Cn1cncc1[C@@](N)(c1ccc(Cl)cc1)c1ccc2c(c1)c(-c1cccc(Cl)c1)cc(=O)n2C here?
The cell viability was 61.1%.

O=C1CCC(N2C(=O)c3ccccc3C2=O)C(=O)N1 (configuration not stated) was tested. Which cell viability did it give?
The cell viability was 59%.

With O=C(O)CCNC(=O)c1ccccc1 as the compound, how does the cell viability read?
Its cell viability is 66.9%.

With CSc1ccc2c(c1)C(N1CCN(C)CC1)Cc1ccccc1S2 (configuration not stated) as the compound, how does the cell viability read?
The cell viability was 65%.

For NCc1ccc(S(N)(=O)=O)cc1, which cell viability is on record?
The cell viability was 61.5%.

O=C(NCc1ccc(F)cc1)c1c(O)c2ncccc2[nH]c1=O was tested. Which cell viability did it give?
The cell viability was 50.8%.

For COc1cccc(N2CCN(C3=Nc4c(F)cccc4[C@H](CC(=O)O)N3c3cc(C(F)(F)F)ccc3OC)CC2)c1, which cell viability is on record?
The cell viability was 55.7%.

CCCCOC(=O)Nc1cc2nc(C3CCCCC3)[nH]c2cc1N(CC)CC was tested. Which cell viability did it give?
Its cell viability is 72.1%.

For COc1ccc(C(C)(C)C)cc1NC(=O)C(=O)c1ccc(OCCN2CCOCC2)c2ccccc12, which cell viability is on record?
The cell viability was 69.1%.

How did the cell viability turn out when CN1c2ccc(Cl)cc2N(c2ccccc2)C(=O)c2cn(Cc3ccc(CN4CCOCC4)cc3)nc21 was run?
Its cell viability is 68.2%.

Which cell viability does the source give for Cc1c(CN(C)C(=O)/C=C/c2cnc3c(c2)C(C)(C)C(=O)N3)oc2ccccc12 here?
The cell viability was 63.6%.

Which cell viability does the source give for CC(=O)N1c2ccccc2NC2=C(C(=O)CC(C)(C)C2)C1c1ccc(OCc2ccccc2)cc1 (configuration not stated) here?
The cell viability was 70.4%.

With COc1ccc(C2CNC(=O)C2)cc1OC1CCCC1 (configuration not stated) as the compound, how does the cell viability read?
Its cell viability is 69.5%.

Which cell viability does the source give for Nc1nc(O)c2ncn([C@@H]3O[C@H](CO)[C@@H](O)[C@H]3F)c2n1 here?
The cell viability was 68.9%.

Which cell viability does the source give for O=C(NCCN1CCCCC1)c1cccc(C(F)(F)F)c1 here?
The cell viability was 70.6%.

For NC(=O)c1[nH]c2ccc(S(N)(=O)=O)cc2c1-c1ccccc1, which cell viability is on record?
The cell viability was 75.8%.

For O=C(Nc1ccccc1C(=O)O)c1cccc(Oc2ccccc2)c1, which cell viability is on record?
The cell viability was 67.4%.

For CCC(CC)[C@H](NC(C)=O)[C@@H]1[C@H](O)[C@@H](C(=O)O)C[C@H]1NC(=N)N, which cell viability is on record?
The cell viability was 73.5%.

How did the cell viability turn out when Cc1cc(Nc2ccc(F)cc2)nc(SCc2nc3ccccc3[nH]2)n1 was run?
Its cell viability is 66%.

O=S(=O)(NCB(O)O)c1ccc(-c2nnn[nH]2)cc1C(F)(F)F was tested. Which cell viability did it give?
The cell viability was 70.9%.

For O=C(Nc1ccc(F)cc1)c1nn(-c2ccccc2)c(=O)cc1Cl, which cell viability is on record?
The cell viability was 71%.

Which cell viability does the source give for CCC(C)n1ncn(-c2ccc(N3CCN(c4ccc(OCC5COC(Cn6cncn6)(c6ccc(Cl)cc6Cl)O5)cc4)CC3)cc2)c1=O (configuration not stated) here?
The cell viability was 78.2%.

With Nc1nc(-c2ccccc2)nc2c1ncn2[C@@H]1O[C@H](COS(=O)(=O)NC(=O)c2ccccc2O)[C@@H](O)[C@H]1O as the compound, how does the cell viability read?
The cell viability was 72.2%.
